Among the data in PubChem BioAssay are composite z-score and z-score values, retold here.

Activity calls are given as the source filed them.

Test [1] relates to PRMT1 (protein arginine N-methyltransferase 1). As to the kind of experiment: PRMT1 binders on small-molecule microarrays, primary screen, biochemical, small-molecule microarray, 635 nm fluorescence (AID 1088).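 Further: binding of Prmt1 protein to compounds spotted on small-molecule microarray slides.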 The following applies: small-molecule microarray binding, higher = more signal.
A short description of test [2]: yeast growth modulation, basal conditions, primary screen, YJM789 clinical isolate, OD600, 24 h (AID 1089).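 Further: growth of clinical yeast isolate S. cerevisiae YJM 789 seeded 1000 cells per well; test concentration not given here.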 The following applies: S. cerevisiae YJM789 growth, higher = more signal, called active from +8 up or from −8 down.
Test [3] is described as follows: fission yeast growth modulation, primary screen, strain 972, OD600, 24 h, no modulator (AID 1090).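 Further: basal condition with compound alone and no growth modifier present; test concentration not given here.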 The following applies: S. pombe 972 growth, higher = more signal, called active from +8 up or from −8 down.
Test [4] in a line: S. cerevisiae growth modulation with rapamycin, primary screen, strain BY4716, OD600, 96 h (AID 1091). Further: test concentration not given here. The following applies: higher = more signal, called active from +8 up or from −8 down.
The target of test [5] is Torsin-1A-interacting protein 2 (Homo sapiens) (UniProt Q8NFQ8). In words: LULL1 binders on small-molecule microarray, primary screen, cell lysate, human LULL1 lysate, 635/667 nm fluorescence (AID 1092).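 Further: probe is lysate of COS7 cells overexpressing human LULL1; score merges per-feature 667 nm fluorescence with signal-to-noise.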 The following applies: hLULL1 lysate binding, 635 nm fluorescence, higher = more signal.
A short description of test [6]: E. coli growth modulation, two-sided OD650, primary screen, E. coli filamentation project, strain DRC41, 24 h (AID 1093).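 Further: MC1000 strain lacking acrAB efflux and sulA so SOS filamentation is blocked; test concentration not given here.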 The following applies: OD650, 24 h, higher = more signal, called active from +8 up or from −8 down.
A short description of test [7]: small-molecule microarray binders of probe aLefty2, primary screen, biochemical, biotinylated probe, 635/667 nm fluorescence (AID 1094).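 Further: score merges spot fluorescence near 667 nm with spot signal-to-noise ratio.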 The following applies: higher = more signal.
The test system of test [8] is Noggin (protein binding on small-molecule microarray). As to the kind of experiment: Noggin binders on small-molecule microarray, primary screen, biochemical, 635/667 nm fluorescence (AID 1095).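 Further: score merges 667 nm feature fluorescence with signal to noise over triplicate slides.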 The following applies: 635 nm fluorescence, higher = more signal.
Test [9] has as its target Neurogenic locus notch homolog protein 3 (Homo sapiens) (UniProt Q9UM47). As to the kind of experiment: NOTCH3 binders on small-molecule microarray, primary screen, biochemical, 635/667 nm fluorescence (AID 1096). The following applies: NOTCH3 binding, 635 nm fluorescence, higher = more signal.
Test [10] can be described thus: small-molecule microarray binders of probe aEGFR, primary screen, biochemical, biotinylated probe, 635/667 nm fluorescence (AID 1097).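 Further: probe is a biotinylated anti-EGFR antibody binding compounds printed on slides; score combines fluorescence near 667 nm and signal to noise of each spot.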 The following applies: higher = more signal.
Test [11] has as its system Plasmodium falciparum Sir2 (PF13_0152, Sir2A). As to the kind of experiment: pfSir2 binders on small-molecule microarrays, primary screen, biochemical, small-molecule microarray, 635 nm fluorescence (AID 1098).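 Further: score merges spot fluorescence intensity with its signal-to-noise ratio.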 The following applies: small-molecule microarray binding, fluorescence 635 nm; higher = more signal.
Test [12] is described as follows: small-molecule microarray binders of probe aDKK1, primary screen, biochemical, biotinylated probe, 635/667 nm fluorescence (AID 1099).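 Further: score merges 667nm spot fluorescence with signal to noise across triplicate slides; reference of the scale not given here.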 The following applies: higher = more signal.
The nature of test [13]: small-molecule microarray binders of probe aCHRDL2, primary screen, biochemical, biotinylated probe, 635/667 nm fluorescence (AID 1100). The following applies: higher = more signal.
Test [14] in a line: splicing luciferase reporter signal modulators, primary screen, spliceosome inhibition project, cell-based, HEK293, splice +/- reporter (AID 1101).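 Further: HEK293 cells carrying a splicing-competent luciferase reporter gene; test concentration not given here.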 The following applies: luminescence, 24 h, higher = more signal, called active from +8 up or from −8 down.
In test [15] the target is Fibroblast growth factor 10 (Homo sapiens) (UniProt O15520). In words: FGF10 binders on small-molecule microarrays, primary screen, biochemical, small-molecule microarray, 635 nm fluorescence (AID 1102). The following applies: FGF10 binding, fluorescence 635 nm, higher = more signal.
Test [16] relates to glycogen synthase kinase-3 (GSK3A per assay name; protocol says GSK3B). In words: GSK3 binders on small-molecule microarrays, primary screen, biochemical, small-molecule microarray, 635 nm fluorescence, GSK3A (AID 1103). Further: the record names both GSK3A and GSK3B. The following applies: small-molecule microarray binding, fluorescence 635 nm; higher = more signal.
The target of test [17] is Epidermal growth factor receptor (Homo sapiens) (UniProt P00533). As to the kind of experiment: EGFR binders on small-molecule microarrays, primary screen, biochemical, small-molecule microarray, 635 nm fluorescence (AID 1104).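 Further: score merges 667 nm emission intensity with spot signal to noise over triplicate slides.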 The following applies: EGFR binding, higher = more signal.
Test [18] has as its target Follistatin-related protein 3 (Homo sapiens) (UniProt O95633). As to the kind of experiment: FSTL3 binders on small-molecule microarrays, primary screen, biochemical, small-molecule microarray, 635 nm fluorescence (AID 1105).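 Further: score merges emission near 667 nm and signal to noise per printed spot across three slides.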 The following applies: FSTL3 binding, higher = more signal.
For test [19], the target named is Dickkopf-related protein 1 (Homo sapiens) (UniProt O94907). As to the kind of experiment: DKK1 binders on small-molecule microarrays, primary screen, biochemical, small-molecule microarray, 635 nm fluorescence scan (AID 1106).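 Further: score merges emission near 667 nm with signal to noise over three replicate slides.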 The following applies: DKK1 binding, higher = more signal.
Test [20] relates to Inhibin beta A chain (activin A). As to the kind of experiment: INHBA (activin A) binders on microarrays, primary screen, biochemical, small-molecule microarray, 635 nm fluorescence scan (AID 1107).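 Further: mouse activin A protein probed at 4.33 µg/mL on printed slides; score merges bound-protein fluorescence near 667 nm with spot signal-to-noise.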 The following applies: small-molecule microarray binding, higher = more signal.

Sequence of Torsin-1A-interacting protein 2 (Homo sapiens) (Q8NFQ8 whole entry, looked up): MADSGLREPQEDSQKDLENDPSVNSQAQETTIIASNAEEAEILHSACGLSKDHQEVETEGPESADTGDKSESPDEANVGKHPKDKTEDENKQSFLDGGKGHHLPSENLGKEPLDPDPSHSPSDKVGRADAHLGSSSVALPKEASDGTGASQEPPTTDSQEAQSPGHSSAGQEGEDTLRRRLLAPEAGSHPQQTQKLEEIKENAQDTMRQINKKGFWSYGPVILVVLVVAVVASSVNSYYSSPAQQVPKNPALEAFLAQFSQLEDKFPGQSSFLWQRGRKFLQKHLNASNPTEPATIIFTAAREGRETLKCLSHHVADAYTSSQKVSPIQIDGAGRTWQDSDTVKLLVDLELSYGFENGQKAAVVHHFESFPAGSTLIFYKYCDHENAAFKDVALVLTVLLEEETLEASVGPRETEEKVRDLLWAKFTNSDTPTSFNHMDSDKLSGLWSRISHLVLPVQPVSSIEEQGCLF
Sequence of Epidermal growth factor receptor (Homo sapiens) (P00533 whole entry, looked up): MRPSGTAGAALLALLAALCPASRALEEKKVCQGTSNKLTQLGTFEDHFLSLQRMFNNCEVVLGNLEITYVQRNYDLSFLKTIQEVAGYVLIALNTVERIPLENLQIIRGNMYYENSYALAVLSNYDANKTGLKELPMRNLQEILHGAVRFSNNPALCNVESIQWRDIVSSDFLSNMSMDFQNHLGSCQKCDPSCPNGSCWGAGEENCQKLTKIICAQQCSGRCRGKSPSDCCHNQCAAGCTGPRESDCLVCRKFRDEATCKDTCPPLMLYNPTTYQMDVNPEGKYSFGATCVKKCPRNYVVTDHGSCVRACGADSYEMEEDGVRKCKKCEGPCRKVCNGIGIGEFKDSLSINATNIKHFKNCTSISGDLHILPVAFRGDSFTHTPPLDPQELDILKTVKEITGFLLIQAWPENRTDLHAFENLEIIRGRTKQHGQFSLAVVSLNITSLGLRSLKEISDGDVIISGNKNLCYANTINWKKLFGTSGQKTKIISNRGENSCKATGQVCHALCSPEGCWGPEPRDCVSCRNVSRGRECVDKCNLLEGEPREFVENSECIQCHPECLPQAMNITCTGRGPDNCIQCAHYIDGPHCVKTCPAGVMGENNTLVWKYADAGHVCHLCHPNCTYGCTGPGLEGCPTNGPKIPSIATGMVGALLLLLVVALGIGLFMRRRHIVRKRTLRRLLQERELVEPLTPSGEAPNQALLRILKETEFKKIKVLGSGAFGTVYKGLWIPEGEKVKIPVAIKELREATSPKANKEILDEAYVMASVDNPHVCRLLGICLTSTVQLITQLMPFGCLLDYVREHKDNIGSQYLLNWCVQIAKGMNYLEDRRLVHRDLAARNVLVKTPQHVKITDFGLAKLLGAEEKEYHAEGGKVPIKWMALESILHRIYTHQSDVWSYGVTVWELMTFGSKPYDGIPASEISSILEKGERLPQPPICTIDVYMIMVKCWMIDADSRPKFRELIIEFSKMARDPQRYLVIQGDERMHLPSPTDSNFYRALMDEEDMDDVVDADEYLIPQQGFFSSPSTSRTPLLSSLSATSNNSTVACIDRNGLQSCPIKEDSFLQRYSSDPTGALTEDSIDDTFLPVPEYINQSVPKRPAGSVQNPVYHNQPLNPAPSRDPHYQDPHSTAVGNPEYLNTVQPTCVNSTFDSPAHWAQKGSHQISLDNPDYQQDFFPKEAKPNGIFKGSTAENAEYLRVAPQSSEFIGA
Sequence of Dickkopf-related protein 1 (Homo sapiens) (O94907 whole entry, looked up): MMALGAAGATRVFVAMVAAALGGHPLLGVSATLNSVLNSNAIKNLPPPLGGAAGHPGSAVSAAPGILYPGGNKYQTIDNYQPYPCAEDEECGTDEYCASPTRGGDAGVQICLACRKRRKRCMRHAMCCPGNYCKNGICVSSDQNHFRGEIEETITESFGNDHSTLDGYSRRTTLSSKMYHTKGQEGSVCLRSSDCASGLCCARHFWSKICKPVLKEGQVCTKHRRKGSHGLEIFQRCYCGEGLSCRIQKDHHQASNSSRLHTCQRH
Sequence of Follistatin-related protein 3 (Homo sapiens) (O95633 whole entry, looked up): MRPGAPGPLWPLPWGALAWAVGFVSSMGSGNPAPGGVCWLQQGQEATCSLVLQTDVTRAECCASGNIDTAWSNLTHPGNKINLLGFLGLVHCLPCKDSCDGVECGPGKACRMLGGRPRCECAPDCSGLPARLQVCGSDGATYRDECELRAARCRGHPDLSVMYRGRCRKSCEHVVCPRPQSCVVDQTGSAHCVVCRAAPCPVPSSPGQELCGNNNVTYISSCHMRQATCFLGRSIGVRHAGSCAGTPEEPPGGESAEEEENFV
Sequence of Fibroblast growth factor 10 (Homo sapiens) (O15520 whole entry, looked up): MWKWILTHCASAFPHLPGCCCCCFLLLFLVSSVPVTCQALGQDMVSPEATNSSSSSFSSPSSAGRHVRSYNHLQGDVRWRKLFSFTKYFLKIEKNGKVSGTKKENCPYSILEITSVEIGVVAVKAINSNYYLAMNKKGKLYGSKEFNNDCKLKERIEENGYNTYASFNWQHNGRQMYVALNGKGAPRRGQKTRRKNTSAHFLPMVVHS
Sequence of Neurogenic locus notch homolog protein 3 (Homo sapiens) (Q9UM47 whole entry, looked up): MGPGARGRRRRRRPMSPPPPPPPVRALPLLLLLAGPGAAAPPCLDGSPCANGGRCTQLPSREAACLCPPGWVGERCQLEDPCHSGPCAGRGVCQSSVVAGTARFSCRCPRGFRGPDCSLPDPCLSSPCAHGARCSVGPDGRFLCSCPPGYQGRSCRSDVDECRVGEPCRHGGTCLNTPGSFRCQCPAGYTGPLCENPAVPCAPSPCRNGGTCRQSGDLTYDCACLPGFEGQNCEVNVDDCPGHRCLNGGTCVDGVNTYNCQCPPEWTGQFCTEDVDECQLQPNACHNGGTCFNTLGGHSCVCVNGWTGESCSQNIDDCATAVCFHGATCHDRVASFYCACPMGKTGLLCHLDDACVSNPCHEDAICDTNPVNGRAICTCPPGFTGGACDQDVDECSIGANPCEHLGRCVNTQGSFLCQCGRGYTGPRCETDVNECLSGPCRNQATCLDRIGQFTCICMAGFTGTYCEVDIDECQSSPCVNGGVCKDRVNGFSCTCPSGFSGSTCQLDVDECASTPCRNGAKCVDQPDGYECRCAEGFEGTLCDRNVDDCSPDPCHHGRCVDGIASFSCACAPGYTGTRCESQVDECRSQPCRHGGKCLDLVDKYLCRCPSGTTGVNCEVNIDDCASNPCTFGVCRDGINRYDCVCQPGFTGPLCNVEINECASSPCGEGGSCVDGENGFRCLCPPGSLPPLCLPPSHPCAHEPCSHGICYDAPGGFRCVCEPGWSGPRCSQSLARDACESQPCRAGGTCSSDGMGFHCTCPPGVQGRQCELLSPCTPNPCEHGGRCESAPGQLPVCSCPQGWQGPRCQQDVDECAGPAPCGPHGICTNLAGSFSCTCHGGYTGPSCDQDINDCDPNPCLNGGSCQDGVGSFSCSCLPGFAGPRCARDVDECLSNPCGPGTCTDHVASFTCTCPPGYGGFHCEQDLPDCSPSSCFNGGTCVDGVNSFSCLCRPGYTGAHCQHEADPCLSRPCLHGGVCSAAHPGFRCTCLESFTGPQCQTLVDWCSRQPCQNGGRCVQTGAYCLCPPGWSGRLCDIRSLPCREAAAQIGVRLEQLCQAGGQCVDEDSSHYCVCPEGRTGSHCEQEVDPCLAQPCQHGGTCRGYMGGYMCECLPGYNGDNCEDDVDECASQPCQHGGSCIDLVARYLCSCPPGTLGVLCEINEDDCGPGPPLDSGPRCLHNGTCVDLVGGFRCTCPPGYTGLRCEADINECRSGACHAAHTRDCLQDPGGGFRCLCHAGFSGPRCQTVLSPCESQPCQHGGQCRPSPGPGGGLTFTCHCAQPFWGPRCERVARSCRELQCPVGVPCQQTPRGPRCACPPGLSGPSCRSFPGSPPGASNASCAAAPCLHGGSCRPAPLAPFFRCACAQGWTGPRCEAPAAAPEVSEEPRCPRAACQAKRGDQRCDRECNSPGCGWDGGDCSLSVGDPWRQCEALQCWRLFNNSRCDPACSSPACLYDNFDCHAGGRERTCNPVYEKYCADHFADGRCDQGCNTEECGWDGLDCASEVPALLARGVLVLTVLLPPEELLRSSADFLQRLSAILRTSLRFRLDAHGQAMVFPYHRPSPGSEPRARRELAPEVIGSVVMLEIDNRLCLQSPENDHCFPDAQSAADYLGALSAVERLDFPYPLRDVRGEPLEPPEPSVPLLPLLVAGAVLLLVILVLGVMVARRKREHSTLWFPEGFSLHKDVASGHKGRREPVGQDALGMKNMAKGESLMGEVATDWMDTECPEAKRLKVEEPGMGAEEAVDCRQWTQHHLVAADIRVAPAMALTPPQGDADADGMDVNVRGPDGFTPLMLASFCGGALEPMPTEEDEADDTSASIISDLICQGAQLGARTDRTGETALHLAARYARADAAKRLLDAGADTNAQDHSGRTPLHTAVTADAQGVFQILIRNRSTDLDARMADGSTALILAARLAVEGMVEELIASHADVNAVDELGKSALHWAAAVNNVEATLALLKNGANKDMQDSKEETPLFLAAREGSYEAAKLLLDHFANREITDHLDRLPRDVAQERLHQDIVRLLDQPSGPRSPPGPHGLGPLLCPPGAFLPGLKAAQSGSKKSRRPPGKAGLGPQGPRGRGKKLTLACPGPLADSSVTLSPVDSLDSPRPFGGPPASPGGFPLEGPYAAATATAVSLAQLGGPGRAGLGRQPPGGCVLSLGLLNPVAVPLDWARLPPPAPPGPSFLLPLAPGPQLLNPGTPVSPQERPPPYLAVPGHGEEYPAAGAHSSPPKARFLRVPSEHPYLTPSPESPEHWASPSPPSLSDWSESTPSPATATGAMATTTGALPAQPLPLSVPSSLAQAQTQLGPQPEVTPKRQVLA

As for `CC(C)(C)OC(=O)CC[C@]1(C(=O)NCC(O)CO)N=C(c2ccc(OCCCO)cc2)O[C@H]1c1ccccc1` (stereo not given in full), the composite z-score in test [1] was -0.362; in test [5], 3.45; in [7], 0.0424; in [8], -0.837; in [9], -0.89; in [10] it was 0.109. The composite z-score was 0.835 in [11]; 1.1 in test [12]; 0.897 in test [13]; 0.57 in test [15]; 0.206 in [16]; -0.516 in test [17]. Besides, the composite z-score is -0.715 in test [18], -1.09 in [19] and -0.0014 in test [20]. Moreover, the z-score is -0.866 (inactive) in test [2]; -0.956 (inactive) in test [3]; -0.744 (inactive) in test [4]; 1.91 (inactive) in test [6]; -0.495 (inactive) in test [14].
Consider `CC(C)N1CC=CC23O[C@@H]4C=CCOC(=O)[C@@H]4[C@H]2C(=O)N(CCCO)[C@@H]3C1=O` (stereo not given in full), for which the composite z-score in [1] is 0.943; in [5], 2.41; in test [7], -0.178; in test [8], 0.927; in [9] it was -0.145; in [10], -0.178. The composite z-score in [11] was 1.95; in [12], -0.286; in [13], 0.627; in [15] it was -0.0827; in [16], 0.0274; in test [17], -0.42. Moreover, the composite z-score in test [18] is -0.123; in test [19], -0.74; in [20], 0.929. Further, the z-score was -1.46 (inactive) in [2]; -2.28 (inactive) in [3]; -1.58 (inactive) in [4]; 2.67 (inactive) in test [6]; -3 (inactive) in [14].
Take `C=CCC(OC(C)=O)[C@@H]1[C@@H](N(Cc2cc3ccccc3o2)C(=O)Cc2ccc(F)cc2)c2cc(OCCCO)ccc2N1C(=O)c1ccc2ccccc2c1` (stereo not given in full): the composite z-score was -0.381 in test [1]; -0.383 in test [5]; -0.0708 in test [7]; 0.437 in test [8]; -0.44 in test [9]; -0.112 in test [10]. Moreover, the composite z-score in test [11] was -0.365; in test [12] it was -0.0572; in test [13], 0.165; in test [15], -0.234; in [16], -0.711; in test [17] it was 0.0137. Also, the composite z-score in test [18] was 0.331; in [19], 0.0521; in test [20], 1.04. The z-score was -0.313 (inactive) in test [2]; 0.716 (inactive) in test [3]; -0.538 (inactive) in test [4]; -1.07 (inactive) in [6]; 0.111 (inactive) in test [14].
As to `CCCCC=C[C@@H](NC(=O)c1ccc(-c2ccccc2)cc1)c1ccccc1`, the composite z-score in test [1] is 0.246; in test [5], 2.44; in test [7], 0.179; in [8], -0.323; in test [9], 0.496; in [10], -0.094. The composite z-score is 0.379 in test [11]; 0.0006 in [12]; 0.087 in test [13]; 0.462 in [15]; 1.08 in test [16]; 0.0139 in test [17]. Besides, the composite z-score in [18] was -0.203; in test [19] it was 0.381; in test [20], 0.183. The z-score was 0.603 (inactive) in test [2]; -1.45 (inactive) in [3]; -0.713 (inactive) in test [4]; -0.444 (inactive) in [6]; 2.94 (inactive) in test [14].
Turning to `O=C1c2ccccc2[C@](Cc2ccccc2I)(C(=O)NCC(F)(F)F)[C@H](c2ccc(CO)cc2)N1C1CCCCC1`, the composite z-score in [1] is 1.56; in test [5] it was 3.02; in [7] it was -0.0408; in test [8] it was 0.169; in test [9], 1.08; in test [10], -0.0315. Moreover, the composite z-score in test [11] turned out to be 1.6; in [12], 0.663; in test [13] it was 0.821; in test [15] it was 1.04; in test [16], 0.884; in test [17] it was 0.109. Besides, the composite z-score is 0.66 in [18], -0.239 in test [19] and 0.82 in test [20]. Besides, the z-score was 0.0808 (inactive) in [2]; -1.76 (inactive) in test [3]; -0.0447 (inactive) in test [4]; 1.38 (inactive) in [6]; 1.47 (inactive) in test [14].
